This is an account of results in PubChem BioAssay (Tox21).

Results filed as inconclusive are left out. Values without a mark were called inactive. Calls come from the whole dose curve; as a rule, active = well fitted inhibition curve with a large enough effect in the signal ratio in the repeat runs (not every such curve was filed as active); inconclusive = weak or mixed curves, or effect the other way; inactive = flat fitted curve, though single readings scatter; the % refers to the signal ratio.
% is set by controls: 0 for no effect and ±100 for the full control effect.

This assay in a line: cAMP Responsive Elements (CRE) small molecule antagonists, cell-based qHTS assay (AID 1963591). The following applies: CRE-bla HEK293T, beta-lactamase FRET ratio; series mostly up to 92.4 µM; activity change, negative = inhibition: at the top concentration. The source says: U.S. Tox21 Program National Center for Advancing Translational Sciences [NCATS] Division of Preclinical Innovation [DPI] U.S. Environmental Protection Agency [EPA] National Institutes of Environmental Health Sciences [NIEHS] National Toxicology Program [NTP] U.S. Food and Drug Administration [FDA] Tox21 Assay Overview: CREB (cyclic-AMP Responsive Element Binding Protein) is a cellular transcription factor. It binds to certain DNA sequences called cAMP Responsive Elements (CRE) and regulates the transcription of the genes. […] This cell line can be used to find agonists/antagonists of the cyclic AMP signaling pathway. The activation of the report gene under culture conditions can be detected by fluorescence intensity. This cell line has been used to screen the Tox21 10K compound library to […].
Tox21 Assay Protocol Summary: CRE-bla Hek 293T cells were suspended in assay medium (DMEM containing 10% dialyzed FBS, 0.1 mM NEAA, 1 mM sodium pyruvate and 25 mM HEPES) and dispensed at 2,000 cells/4 uL /well into 1536-well black wall/clear bottom plates using a Multidrop Combi (ThermoFisher Scientific, Waltham, MA) dispenser. After the assay plates were incubated at 37 C/5% CO2 for 18 hrs, 23 nL of compounds dissolved in DMSO, positive controls or DMSO only was transferred to the assay plate by a pintool workstation (Kalypsys, San Diego, CA), followed by addition of 1 […] uL of 1.25uM NKH477 (0.25 uM as final concentration) in assay medium using a Flying Reagent Dispenser (Aurora Discovery, San Diego, CA). The plates were incubated at 37 C and 5% CO2 for 3 hrs. Then 1 uL of LiveBLAzer B/G FRET substrate (Invitrogen, Carlsbad, CA) was added to each well using Bioraptr Flying Reagent Dispenser (FRD, Aurora Discovery, San Diego, CA). The plates were incubated at room temperature for 2 h.
Consider `COC(=O)CCCC(=O)O`, for which the “activity change, negative = inhibition” value was -8.8%. The same measure for `O=C(O)c1cccc(O)c1`: 3.8%; for `O=NN(CCCl)C(=O)NC1CCCCC1`: 1.82% [at 42.4 µM]; for `CC(C)C(=O)OC/C=C/c1ccccc1`: -7.91%. Consider `Cc1c(C(C)C)c(=O)n(-c2ccccc2)n1C`, for which the “activity change, negative = inhibition” value is -7.18% [at 42.4 µM].

In the case of `O=C(OCCCCCOC(=O)c1ccccc1)c1ccccc1`, the “activity change, negative = inhibition” value is -3.74%. The result for `CCOC(=O)c1ccc(OC(=O)CCCCCN=C(N)N)cc1` reads 8.62% [at 42.4 µM].

Turning to `CCS(=O)(=O)CCn1c([N+](=O)[O-])cnc1C`, the “activity change, negative = inhibition” value was -12.6% [at 42.4 µM].

Consider `CC(C)CC(=O)C1C(=O)c2ccccc2C1=O`, for which the “activity change, negative = inhibition” value was -3.42%. As to `CCCCCCCCCCCCCCCCOP(=O)([O-])OCC[N+](C)(C)C`, the “activity change, negative = inhibition” value was -5.24% [at 42.4 µM]. For `O=CNNC=O`, the “activity change, negative = inhibition” value is -1.73%. Turning to `CC(C)(C)NC[C@H](O)COc1cccc2c1CCCC2=O`, the “activity change, negative = inhibition” value was -4.39% [at 42.4 µM]. The same measure for `Cc1cc(C(C)(C)C)c(O)c(C)c1Cn1c(=O)n(Cc2c(C)cc(C(C)(C)C)c(O)c2C)c(=O)n(Cc2c(C)cc(C(C)(C)C)c(O)c2C)c1=O`: -19.8%; for `CO[Si](CCCS)(OC)OC`: 12.3%; for `CCN(CC)CCNC(=O)c1cc(Br)c(N)cc1OC`: -2.29% [at 42.4 µM]. On to `CC(=O)CCCCn1c(=O)c2c(ncn2C)n(C)c1=O`, for which the “activity change, negative = inhibition” value is 7.57% [at 42.4 µM]. Consider `c1ccc(SSc2ccccc2)cc1`, for which the “activity change, negative = inhibition” value was -9.36%.

Turning to `CCOC(=O)Cn1cccc1-c1nc(-c2ccc(OC)cc2)c(-c2ccc(OC)cc2)s1`, the “activity change, negative = inhibition” value was 9.01% [at 42.4 µM]. Regarding `CCCCCCOC(=O)CCCCC`, the “activity change, negative = inhibition” value was -1.44%. On to `CCC1(C)NC(=O)NC1=O` (stereo not given), for which the “activity change, negative = inhibition” value was -3.53%. Regarding `CC[N+](CC)(CCNC(=O)C(=O)NCC[N+](CC)(CC)Cc1ccccc1Cl)Cc1ccccc1Cl`, the “activity change, negative = inhibition” value was -1.17% [at 42.4 µM]. Regarding `O=C(O)c1ccc(Cl)cc1Cl`, the “activity change, negative = inhibition” value was 0.881%. As for `CC(C)C[C@@H]1[C@H](c2ccccc2)OC(=O)N1CCCN1CCCCCC1`, the “activity change, negative = inhibition” value was -1.67% [at 42.4 µM].

Take `Cc1cccc(Nc2ccncc2S(=O)(=O)NC(=O)NC(C)C)c1`: the “activity change, negative = inhibition” value is -7.03% [at 42.4 µM]. `C=CC1CC2C=CC1C2` (stereo not given): the “activity change, negative = inhibition” value is 0.214%. For the compound `O=c1c(O)c(O)c1=O`, the “activity change, negative = inhibition” value is 0.41%. On to `O=[N+]([O-])c1ccc2[nH]ncc2c1`, for which the “activity change, negative = inhibition” value was 4.96%. For `CCN(CC)CCOC(=O)C(c1ccccc1)c1ccccc1`, the “activity change, negative = inhibition” value was -2.95% [at 42.4 µM]. As to `C1CCN2C[C@@H]3C[C@@H](CN4CCCC[C@@H]34)[C@H]2C1`, the “activity change, negative = inhibition” value is -5.01% [at 42.4 µM].

Take `COC(=O)c1ccc(OC)cc1`: the “activity change, negative = inhibition” value was -1.25%. Consider `Cc1cc(C(C)(C)C)cc(C)c1CC1=NCCN1`, for which the “activity change, negative = inhibition” value is 1.35% [at 42.4 µM]. On to `COc1cc(OC)nc(NC(=O)NS(=O)(=O)Nc2ccccc2C(=O)N(C)C)n1`, for which the “activity change, negative = inhibition” value is 6.98%. Turning to `CC1=CC(O)CC(C)(C)C1` (stereo not given), the “activity change, negative = inhibition” value is 0.0672%.

With `S=C(SSSSSSC(=S)N1CCCCC1)N1CCCCC1`, the activity change, negative = inhibition is -25.4% [at 18.9 µM]. The same measure for `CCOC(=O)c1ccccc1O`: 6.65% [at 42.4 µM].

Consider `Clc1nnc(Cl)c2ccccc12`, for which the “activity change, negative = inhibition” value is 0.465%. Turning to `Cc1c[nH]c2ccccc12`, the “activity change, negative = inhibition” value is 0.898% [at 42.4 µM]. Consider `CC(C)CCCCCCc1ccc(OCCOCCO)cc1`, for which the “activity change, negative = inhibition” value is 5.47%. As for `C#CCN[C@@H]1CCc2ccccc21`, the “activity change, negative = inhibition” value is 2.33% [at 42.4 µM]. Turning to `CN(C)c1ccc(CCO)cc1`, the “activity change, negative = inhibition” value is -2.55%.
